High-throughput results deposited in PubChem by National Center for Advancing Translational Sciences (NCATS).
mTORC1 inh: reduces mTORC1 signaling in Tsc2 and p53 null MEF cells; Tsc2-/- p53-/- MEF, phospho-rpS6 immunofluorescence/PI, 24 h; Potency, µM (highest dose often 38.3 µM), without a hit: at the top dose activity change, negative = inhibition, most hits filed as inhibitors; hit rate 0.78% among 44,000;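 also: plate controls were DMSO for no effect and rapamycin for full effect; nearly all actives have a fitted effect of over 50% in size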
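Cell-based qHTS: Tsc2-/- p53-/- MEF, 24 h cpd, 37 °C; fix/perm, anti-phospho-S6 Alexa-488 + PI; Acumen 488 nm scan; pS6/PI ratio, % positive cells; rapamycin 7.5 nM = inhibition ref; PI count = viability.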
S16 F2sN tox: cytotoxicity in S16 Pmp22-F2sN Schwann cells; hit rate 0.48% among 43,000; Potency, µM (titrated, usually from 57.5 µM), without a hit: at the highest dose activity change, negative = cytotoxicity, most hits filed as cytotoxic; S16 Pmp22-F2sN Schwann cells viability, CellTiter-Glo, 24 h; AID 1508642; also: % is scaled to controls: 0 for no effect and ±100 for the full control effect; nearly all actives have a fitted effect of over 65% in size
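S16 Pmp22-F2sN Schwann cells (500-1,000/well) in phenol-red-free DMEM with 10% FBS received 23 nL compound by pin tool for 24 h at 37 °C. Viability was then read as CellTiter-Glo luminescence after 15 min at room temperature.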
PMP22 txn: modulates PMP22 transcription in S16 Schwann cells; Potency, µM (doses to about 57.5 µM), inactives show top-dose activity change, negative = inhibition, most hits filed as inhibitors; hit rate 2% among 43,000; S16 Pmp22-F2sN Schwann cells (luciferase reporters placed in the Pmp22 gene), FLuc/NLuc coincidence luminescence, 24 h; active = clear falling dose curves in both reporters; inconclusive = both reporters move, but less clearly or upward; inactive = either reporter flat; the % is the NLuc reporter signal; also: % is scaled to controls: 0 for no effect and ±100 for the full control effect
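Transcriptional readout in edited S16(c9) cells: two luciferases reported from the Pmp22 locus, measured in turn after 24 h compound incubation.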
p53null 39C kill: selectivity test: cytotoxicity in p53 null cells, nonpermissive temperature. H1299 p53-null (neo) cells, 39C, ATPlite viability, 24 h. Potency, µM (series often up to 46.1 µM), without a hit: top-dose activity, negative = cell killing, actives largely listed as cytotoxic. hit rate 0.97% among 55,000;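 also: 0% = DMSO only and -100% = full killing by 100 µM tamoxifen; nearly all actives have a fitted effect of over 50% in size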
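Concentration-response (up to 46 uM) was run for 24 h at the nonpermissive 39C on H1299-p53A138V or H1299-neo cells. ATP content was measured with ATPlite luminescence. AC50 values were Hill-modeled after normalizing between DMSO and 100 uM tamoxifen killing.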
p53null 32C kill: kills p53 null cells at the permissive temperature; H1299-neo p53 null cells, ATP luminescence, 24 h, 32C; Potency, µM (series often up to 46.1 µM), inactives show at the top dose activity change, negative = cytotoxicity, usual class: cytotoxic; hit rate 0.62% among 55,000;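 also: 0% = DMSO only and -100% = full killing by 100 µM tamoxifen; nearly all actives have a fitted effect of over 55% in size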
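H1299-neo, 600 cells/well; overnight 37C; cpd up to 46 uM, 24 h at 32C; ATPlite luminescence after 20 min RT; normalized to DMSO (0%) and tamoxifen 100 uM (100% kill); Hill-fit AC50.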
GALC G270D up: galactocerebrosidase G270D activity enhancement, cell-based. Potency, µM (top dose mostly 57.5 µM), usual class: activators. hit rate 0.1% among 45,000. P54803. AID 1159614. 145M-Twi-hGALC-G270D cells (Twitcher mouse brain line with human GALC G270D), HMU-beta-Gal fluorescence, 48 h; also: 0% is about no effect; nearly all actives have a fitted effect of over 65% in size
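Fluorogenic HMU-b-Gal hydrolysis (0.1 mM final, pH 5.2 citrate-phosphate with 1 mg/mL sodium taurocholate; carbonate stop buffer) measures mutant GALC activity after compound treatment of live 145M-Twi Twitcher brain cells stably carrying human GALC-G270D, with wild-type GALC line alongside; activation sought.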
Numbers without * were called inactive; i = inactive; ? = inconclusive; . = no result given; [ ] = another dose, or the depositor's remark. Hits are enriched below; roughly 3% of the tested compounds scored in any of these assays. Unless noted, calls follow the shape of the dose curve; as a rule, active = well fitted curve in the direction sought with a large enough effect; inconclusive = small, poorly fitted or top-dose-only effect, or another doubt; inactive = no such curve, though single readings can be large; an effect the other way counts as inactive or inconclusive. Potency is read from the fitted curve at half-maximal effect.

SMILES	mTORC1 inh	S16 F2sN tox	PMP22 txn	p53null 39C kill	p53null 32C kill	GALC G270D up
COc1ccc(F)cc1S(=O)(=O)NCC(c1ccco1)S(=O)(=O)c1ccc(F)cc1 (stereo not drawn)	-5%	16µM*	19µM*	18%	4%	i
COc1ccc(-c2c(C)c3ccc(O)c(CN4CCCC(C)C4)c3oc2=O)cc1OC (stereo not drawn)	-20%	-15%	-8%	9%	5%	20µM*
O=C(CCCn1ccc2cc(S(=O)(=O)N3CCCC3)ccc21)NCc1ccc(Cl)cc1	7.4µM*	?	?	?	-7%	i
CCc1ccc(NC(=O)c2ccc3nc(C(C)C)oc3c2)cc1	2%	?	?	-15%	-16%	i
CCOc1cc(CN2CCN(S(=O)(=O)c3ccc(C)cc3)CC2)ccc1OC	2%	-4%	-20%	-8%	-9%	i
O=C(CC1(O)C(=O)N(CCc2ccccc2)c2ccc(Br)cc21)c1ccccc1O (stereo not drawn)	18µM*	?	?	?	9%	i
N#C/C(=C/c1cn(Cc2ccccc2Cl)c2ccccc12)C(=O)Nc1cccc(Cl)c1	4%	-3%	-26%	-15%	-6%	i
CCCNC(=O)CSc1c2c(nc3ccc(Cl)cc13)CCCC2	?	16%	?	57%	28%	i
Cc1ccc(S(=O)(=O)NCCc2nnc3ccc(SCc4ccccc4C)nn23)cc1	3%	-1%	-28%	16µM*	5%	i
CSc1ccc(/C=C/c2nc3ccccc3n2S(=O)(=O)c2ccc(Br)cc2)cc1	-18%	?	?	2.5µM*	3.2µM*	i
Cc1cc(OCCCn2c(CCNC(=O)C3CCCCC3)nc3ccccc32)ccc1Cl	1%	?	?	25µM*	?	i
COc1ccc(C2=Nc3nc(-c4ccccc4)cn3C(c3ccc(OC)cc3)C2)cc1 (stereo not drawn)	.	.	.	10%[1.84 µM]	6%	.
CCn1c(CNC(=O)c2ccc(OC)cc2)nnc1SCC(=O)Nc1cccc(C)c1C	-1%	10%	-6%	-15%	-9%	i
CCOC(=O)C1=C(C)N=C2SC(C(=O)OC)=CC(=O)N2C1c1cc(OC)c(OC)c(OC)c1 (stereo not drawn)	.	.	.	.	-4%	.
COc1cccc(C2CC(=O)Nc3cc4c(cc32)OCCO4)c1OC (stereo not drawn)	15µM*	-33%	0%	1%	18%	i
COc1ccc(NC(=O)CSc2nnc(-c3ccc(C)cc3)o2)cc1	-4%	-3%	-37%	15%	-9%	i
COc1ccccc1-c1cc(C(F)(F)F)nc(S(=O)(=O)CCCC(=O)Nc2cc(Br)ccc2O)n1	?	17%	?	?	?	i
O=C(COC(=O)c1cc(-c2cccs2)nc2ccccc12)c1ccc(Cl)cc1	1%	10%	1%	1%	4%	i
CCCN(C(=O)c1cc2c(s1)-c1ccccc1SC2)c1ccccc1F	2%	-5%	?	20µM*	9%	i
COc1ccc(OC)c(NC(=O)Nc2cccc(OCc3cc(=O)n4cc(C)ccc4n3)c2)c1	2%	15%	-7%	?	10µM*	i
CCOc1ccc(NC(=O)CSc2oc(-c3ccc(C)cc3)nc2S(=O)(=O)c2ccc(C)cc2)cc1	0%	22µM*	?	13µM*	13µM*	i
O=C(NCc1ccccn1)c1cc(-c2ccc(-c3ccccc3)cc2)nc2ccccc12	.	.	.	7.9µM*	.	.
Cc1nnc(NC(=O)c2nc(S(=O)(=O)Cc3ccccc3)ncc2Cl)s1	?	5µM*	13µM*	?	?	i
COc1cc(C(=O)NCC(c2cccnc2)N2CCN(c3ccc(F)cc3)CC2)cc(OC)c1OC (stereo not drawn)	3%	10%	7%	16µM*	-22%	i
